The sample as a whole holds a higher share of the strongest signals than the screen did.

Chain of PILRa (Mus musculus), Q2YSF3 (Q2YSF3 entry or part of it): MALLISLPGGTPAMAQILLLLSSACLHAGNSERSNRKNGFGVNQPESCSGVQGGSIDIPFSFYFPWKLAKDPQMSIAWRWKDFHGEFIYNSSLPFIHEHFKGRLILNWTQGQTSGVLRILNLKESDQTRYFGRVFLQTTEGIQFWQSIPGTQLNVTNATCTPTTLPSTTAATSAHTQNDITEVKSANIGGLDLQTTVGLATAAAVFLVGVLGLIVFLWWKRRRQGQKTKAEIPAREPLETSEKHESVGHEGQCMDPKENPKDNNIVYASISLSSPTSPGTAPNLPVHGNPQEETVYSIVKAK
Chain of Avaren (Actinomycete K97) (chain, as listed by the source): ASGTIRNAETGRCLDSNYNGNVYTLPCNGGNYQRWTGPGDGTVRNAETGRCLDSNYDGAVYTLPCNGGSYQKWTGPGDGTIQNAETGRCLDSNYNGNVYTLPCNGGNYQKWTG
Chain of 6RG (Lolium perenne), B9U140 (B9U140 entry or part of it): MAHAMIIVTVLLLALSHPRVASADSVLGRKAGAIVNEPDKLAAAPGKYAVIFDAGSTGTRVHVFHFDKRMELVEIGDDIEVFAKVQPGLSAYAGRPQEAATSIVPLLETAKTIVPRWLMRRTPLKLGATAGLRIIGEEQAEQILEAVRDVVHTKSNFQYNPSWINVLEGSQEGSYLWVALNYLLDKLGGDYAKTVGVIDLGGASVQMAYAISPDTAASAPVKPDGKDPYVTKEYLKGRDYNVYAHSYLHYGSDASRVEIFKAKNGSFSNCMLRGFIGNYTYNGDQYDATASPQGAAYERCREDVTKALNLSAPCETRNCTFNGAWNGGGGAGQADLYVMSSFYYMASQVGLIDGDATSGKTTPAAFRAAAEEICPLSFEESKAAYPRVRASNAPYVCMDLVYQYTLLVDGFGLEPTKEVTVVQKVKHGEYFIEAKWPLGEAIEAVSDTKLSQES
Chain of C3b (Homo sapiens), P01024 (P01024 23-667): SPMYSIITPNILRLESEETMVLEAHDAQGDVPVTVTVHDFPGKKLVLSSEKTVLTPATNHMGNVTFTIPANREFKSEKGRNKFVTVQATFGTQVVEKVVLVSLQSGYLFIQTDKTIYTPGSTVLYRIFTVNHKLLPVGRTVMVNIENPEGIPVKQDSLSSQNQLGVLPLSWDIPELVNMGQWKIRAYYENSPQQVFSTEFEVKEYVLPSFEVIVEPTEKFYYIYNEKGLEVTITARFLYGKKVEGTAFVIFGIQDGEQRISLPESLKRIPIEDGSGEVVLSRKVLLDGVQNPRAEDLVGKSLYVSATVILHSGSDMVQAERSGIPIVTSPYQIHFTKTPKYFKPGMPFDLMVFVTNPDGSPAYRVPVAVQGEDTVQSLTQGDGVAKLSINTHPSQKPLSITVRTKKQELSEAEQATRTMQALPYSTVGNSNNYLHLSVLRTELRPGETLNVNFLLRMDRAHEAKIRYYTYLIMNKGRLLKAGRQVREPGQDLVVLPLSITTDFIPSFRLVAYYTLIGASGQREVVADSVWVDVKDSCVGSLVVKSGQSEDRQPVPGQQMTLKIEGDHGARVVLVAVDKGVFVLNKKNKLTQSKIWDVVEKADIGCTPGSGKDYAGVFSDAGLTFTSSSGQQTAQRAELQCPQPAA

The test relates to Gal(a1-3)Gal(b1-4)Glc. In words: glycan array binding signal (z-score within array); higher = stronger binding. To be noted: glycan notation: IUPAC condensed, linker removed. The method in brief: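 The binding signal is a Z-score computed within each array and averaged over linkers. Arrays of the same protein sequence at different concentrations or buffers were also averaged together. Data originate from 3228 arrays in the Consortium for Functional Glycomics database, kept only where the protein sequence was available.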
For PILRa (Mus musculus), Q2YSF3, the “glycan array binding signal (z-score)” value was 0.145.

Take 6RG (Lolium perenne), B9U140: the “glycan array binding signal (z-score)” value is -0.272.

As to Avaren (Actinomycete K97), the “glycan array binding signal (z-score)” value was 0.305.

Regarding C3b (Homo sapiens), P01024, the “glycan array binding signal (z-score)” value is 1.67.
